Reference: PubChem BioAssay (NCI)
This is part of a sample that, as a whole, favours compounds with a hit. Of some 79,000 tested, about 15% had one in any assay. The source made the active and inactive calls. Rule as the data show it: active = growth inhibition above about 70%; inactive = the rest.

What was measured:
[1] = NCI Yeast Anticancer Drug Screen. Data for the rad52 strain (AID 147);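 also: 0% = growth of vehicle-treated control cultures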; settings: S. cerevisiae rad52 mutant growth inhibition, active compounds read high
In short: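 Yeast strain carrying a DNA damage repair alteration was exposed to test compounds. Growth inhibition was measured relative to vehicle-treated controls.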

[2] = NCI Yeast Anticancer Drug Screen. Data for the wt1 strain (AID 149);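 also: 0% = growth of vehicle-treated wt1 cultures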; settings: S. cerevisiae wt1 strain (SPY 50644) growth inhibition, active compounds read high
In short: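 Compounds are added to wt1 yeast cultures. Growth is then measured. Inhibition is expressed relative to vehicle-treated controls.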

[3] = NCI Yeast Anticancer Drug Screen. Data for the mgt1 strain (AID 153); settings: S. cerevisiae mgt1 mutant growth inhibition, active compounds read high
In short: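 Yeast mgt1 strain (DNA repair/cell-cycle alteration panel) exposed to compounds; growth inhibition measured relative to vehicle-treated controls.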

[4] = NCI Yeast Anticancer Drug Screen. Data for the rad50 strain (AID 155);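 also: 0% = growth of vehicle-only cultures of the same strain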; settings: S. cerevisiae rad50 strain growth inhibition, active compounds read high
In short: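 Inhibition values express reduced yeast growth in compound-treated cultures relative to vehicle-treated controls.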

[5] = NCI Yeast Anticancer Drug Screen. Data for the mec2-1 strain (AID 157); settings: S. cerevisiae mec2-1 strain, active compounds read high
In short: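 mec2-1 yeast strain, carrying an alteration in DNA damage repair or cell cycle control, was exposed to compounds; growth inhibition was measured relative to vehicle-treated controls.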

[6] = NCI Yeast Anticancer Drug Screen. Data for the sgs1 mgt1 strain (AID 161);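 also: 0% = growth of cultures given vehicle only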; settings: S. cerevisiae sgs1 mgt1 strain, active compounds read high
In short: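 Percent growth inhibition was derived by comparing compound-exposed mutant yeast with vehicle-exposed cultures. The strain carries alterations in DNA damage repair.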

[7] = NCI Yeast Anticancer Drug Screen. Data for the CLN2oe strain (AID 163);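 also: 0% = growth of vehicle-only control cultures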; settings: S. cerevisiae CLN2oe strain, active compounds read high
In short: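 Yeast cells carrying a defined cell-cycle control alteration were exposed to test compounds. Growth inhibition was scored against vehicle-treated control cultures.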

[8] = NCI Yeast Anticancer Drug Screen. Data for the cln2 rad14 strain (AID 165);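 also: 0% = growth equal to vehicle treated cultures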; settings: S. cerevisiae cln2 rad14 strain, active compounds read high
In short: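 Yeast carrying cln2 and rad14 alterations (cell cycle control and DNA damage repair) were exposed to compounds. Growth inhibition was measured against vehicle-treated controls.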

[9] = NCI Yeast Anticancer Drug Screen. Data for the bub3 strain (AID 167); settings: S. cerevisiae bub3 mutant strain, active compounds read high
In short: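 Steps: expose the mutant yeast strain to compound; grow alongside vehicle-treated cultures; measure growth; express inhibition against the vehicle cultures.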

[10] = NCI Yeast Anticancer Drug Screen. Data for the wt2 strain (AID 169);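 also: 0% = growth of vehicle-treated yeast cultures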; settings: S. cerevisiae wt2 strain growth inhibition, active compounds read high
In short: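 Yeast cells were exposed to test compounds, and growth inhibition was measured relative to vehicle-treated controls.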

[11] = NCI Yeast Anticancer Drug Screen. Data for the mlh1 strain (AID 171);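 also: 0% = growth of vehicle-treated control cultures of the same strain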; settings: S. cerevisiae mlh1 strain growth inhibition, active compounds read high
In short: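 Yeast carrying a defined genetic alteration in DNA damage repair or cell cycle control were exposed to test compounds. Growth inhibition was measured relative to vehicle-treated controls.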

[12] = NCI Yeast Anticancer Drug Screen. Data for the sgs1 strain (AID 173);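 also: 0% = growth of vehicle-only control cultures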; settings: S. cerevisiae sgs1 mutant, active compounds read high
In short: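 Yeast mutant strains carrying defined defects in DNA damage repair or cell cycle control were exposed to test compounds. Growth inhibition was scored against vehicle-treated controls.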

[13] = NCI Yeast Anticancer Drug Screen. Data for the mlh1 rad18 strain (AID 175); settings: S. cerevisiae mlh1 rad18 strain growth inhibition, active compounds read high
In short: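 Growth inhibition of the yeast strain was measured after compound exposure and expressed relative to vehicle-treated controls. The strain carries defined defects in DNA damage repair.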

[14] = NCI Yeast Anticancer Drug Screen. Data for the rad18 strain (AID 177); settings: S. cerevisiae rad18 mutant growth inhibition, active compounds read high
In short: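 Yeast carrying a defined DNA damage repair alteration were exposed to compounds. Growth inhibition was expressed relative to vehicle-treated controls.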

[15] = at 5.0 µM (retest, dose inferred, filed as 0.5)
[16] = at 50.0 µM (retest, dose inferred, filed as 5.0)

Measured: growth inhibition

Nc1ccccc1C(=O)OCCc1ccccc1
active: [1]; at 100.0 µM 91% | [2]; at 100.0 µM 92% | [3]; at 100.0 µM 96% | [4]; [16] 93% | [4]; at 50.0 µM 82.9% | [4]; at 100.0 µM 97% | [5]; [16] 99% | [5]; at 100.0 µM 85% | [6]; [16] 74% | [7]; at 100.0 µM 91% | [8]; [16] 76% | [9]; [16] 78% | [9]; at 50.0 µM 89.5% | [9]; at 100.0 µM 76% | [10]; at 100.0 µM 94% | [11]; at 100.0 µM 97% | [12]; at 100.0 µM 94% | [13]; [16] 87% | [13]; at 50.0 µM 85.7% | [14]; at 100.0 µM 87%
inactive: [1]; at 1.2 µM -9% | [1]; at 3.7 µM -4% | [1]; at 11.0 µM -21% | [1]; at 33.0 µM -3% | [2]; at 1.2 µM -25% | [2]; at 3.7 µM -6% | [2]; at 11.0 µM -23% | [2]; at 33.0 µM -26% | [3]; at 1.2 µM -74% | [3]; at 3.7 µM -63% | [3]; at 11.0 µM -62% | [3]; at 33.0 µM -52% | [4]; at 1.2 µM -3% | [4]; at 3.7 µM -7% | [4]; [15] 36% | [4]; at 11.0 µM -31% | [4]; at 33.0 µM 13% | [5]; at 1.2 µM -8% | [5]; at 3.7 µM -4% | [5]; [15] 38% | [5]; at 11.0 µM -6% | [5]; at 33.0 µM 13% | [5]; at 50.0 µM 48.1% | [6]; [15] -17% | [6]; at 50.0 µM 68% | [7]; at 1.2 µM 19% | [7]; at 3.7 µM 17% | [7]; at 11.0 µM 14% | [7]; at 33.0 µM -1% | [8]; [15] 62% | [8]; at 50.0 µM 44.5% | [9]; at 1.2 µM -10% | [9]; at 3.7 µM 0% | [9]; [15] 12% | [9]; at 11.0 µM -1% | [9]; at 33.0 µM 5% | [10]; at 1.2 µM -16% | [10]; at 3.7 µM -15% | [10]; at 11.0 µM 3% | [10]; at 33.0 µM -12% | [11]; at 1.2 µM -15% | [11]; at 3.7 µM -17% | [11]; at 11.0 µM -18% | [11]; at 33.0 µM -7% | [12]; at 1.2 µM -38% | [12]; at 3.7 µM -32% | [12]; at 11.0 µM -32% | [12]; at 33.0 µM -28% | [13]; [15] 34% | [14]; at 1.2 µM -58% | [14]; at 3.7 µM -22% | [14]; at 11.0 µM -29% | [14]; at 33.0 µM -24%
